The record followed here is PubChem BioAssay (NCATS).

The structures appear in SMILES notation. A number with no mark means an inactive call. Inconclusive results are not listed. Activity calls are given as the source filed them. Unless noted, calls follow the shape of the dose curve; as a rule, active = well fitted curve in either direction with a large enough effect (not every such curve was filed as active); inconclusive = small, poorly fitted or top-dose-only effect, or another doubt; inactive = flat fitted curve, though single readings scatter.

The nature of test [1]: AP1 Signaling Pathway (AID 357).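 Also: ME-180 reporter cells stimulated with EGF at its EC50 level; % is scaled to controls: 0 for no effect and ±100 for the full control effect.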 Conditions: ME-180 (cervical carcinoma) AP-1-bla reporter, EGF-induced, beta-lactamase ratio, 5 h; at 17.2 µM (top of the series) unless noted. The procedure, abridged: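 Titration-series screen for positive or negative modulators of EC50 EGF-induced signaling in ME-180 cells carrying an AP-1-driven beta-lactamase reporter. After 5 hours at 37 degrees Celsius, CCF4 460nm/530nm emission ratio gave %Activity; AC50 values derived.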

A short description of test [2]: NFAT Signaling Pathway (AID 444).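 Also: carbachol stimulus at about its EC50 of 1 µM final; % is scaled to controls: 0 for no effect and ±100 for the full control effect.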 Conditions: Jurkat NFAT-bla M1, carbachol, beta-lactamase ratio, 5 h; at 17.2 µM (top of the series) unless noted. The method in brief: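 Read-out: CCF4 FRET ratio (460 nm/530 nm) after 1 h RT dye loading, used for %activity and AC50 from titration series. Cells: Jurkat NFAT-β-lactamase/M1 line, treated with compound plus 1 uM carbachol for 5 h, 37 °C.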

Test [3] deals with Glucocorticoid receptor (Homo sapiens) (UniProt P04150). Kind of test: GR-GFP Redistribution (AID 450;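 active = compounds whose dose series gives a full or clear partial fitted curve of increased nuclear translocation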; also: potency is read from the fitted curve at half-maximal effect).
Glucocorticoid receptor (Homo sapiens), sequence (P04150 whole entry, looked up): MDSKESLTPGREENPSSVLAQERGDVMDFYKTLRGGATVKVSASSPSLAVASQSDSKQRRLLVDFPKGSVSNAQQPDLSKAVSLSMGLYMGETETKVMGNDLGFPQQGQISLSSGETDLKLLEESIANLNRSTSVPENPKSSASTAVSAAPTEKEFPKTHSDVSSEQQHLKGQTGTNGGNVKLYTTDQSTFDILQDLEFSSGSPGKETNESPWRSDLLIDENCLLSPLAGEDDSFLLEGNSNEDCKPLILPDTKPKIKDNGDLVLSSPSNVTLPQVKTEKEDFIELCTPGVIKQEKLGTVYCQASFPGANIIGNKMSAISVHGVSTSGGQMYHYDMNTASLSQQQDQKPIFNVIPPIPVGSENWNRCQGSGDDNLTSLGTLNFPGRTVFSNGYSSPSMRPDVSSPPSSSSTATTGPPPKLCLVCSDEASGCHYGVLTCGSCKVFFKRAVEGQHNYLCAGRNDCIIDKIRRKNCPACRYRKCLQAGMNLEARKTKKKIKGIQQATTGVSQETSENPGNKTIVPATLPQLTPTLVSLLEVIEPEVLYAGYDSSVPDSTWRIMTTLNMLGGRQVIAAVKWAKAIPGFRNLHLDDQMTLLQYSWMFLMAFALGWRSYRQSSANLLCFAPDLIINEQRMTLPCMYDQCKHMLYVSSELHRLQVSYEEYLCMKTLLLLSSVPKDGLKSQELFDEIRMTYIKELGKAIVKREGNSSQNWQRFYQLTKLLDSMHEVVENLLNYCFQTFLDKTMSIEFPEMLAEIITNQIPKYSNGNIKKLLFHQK

As for `COc1cc2c(cc1OC)C1(CCCC1)C(N)=C2C#N`, the activity change, negative = inhibition in test [1] is -17.7%; in test [2], -1.71%. Also, the Potency in test [3] was above 20.6 µM.
Turning to `CN1C(=O)C2(N=c3ccccc3=N2)c2ccccc21`, the activity change, negative = inhibition in test [1] is 15.2%; in test [2], 25.6%. In test [3], the Potency was above 20.6 µM.
On to `CCn1cc(C(=O)NCc2ccccn2)c(=O)c2cc(F)c(N3CCN(C)CC3)cc21`, for which the activity change, negative = inhibition in test [1] was -1.53%; in test [2], -29.8%. Further, the Potency in test [3] is above 20.6 µM.
Taken in the same sequence, the figures for `Cc1cc(=O)oc(C)c1C(=O)NCC(C)NC(=O)c1c(C)cc(=O)oc1C` (stereo not drawn) were 0.223%, 10.2% and above 20.6 µM.
For `COC(=O)c1ccc(C2NC(C(=O)O)CS2)cc1` (stereo not drawn) the same measures were 5.95%, 6.25% and above 20.6 µM.
For `O=C(NCCC1=CCCCC1)c1ccc(=O)oc1` the same measures were -16%, -4.94% and above 20.6 µM.
Turning to `COc1ccc(Cn2c(CCCO)nc3ccccc32)cc1OC`, the activity change, negative = inhibition in test [1] is -8.44%; in test [2] it was 3.22%. The Potency in test [3] was above 20.6 µM.
Taken in the same sequence, the figures for `Cc1cc(C)n(Cc2ccc(C(=O)NCCC3=CCCCC3)o2)n1` were -15.1%, -1.94% and above 20.6 µM.
Taken in the same sequence, the figures for `Cc1ccc(-c2nn3c(-c4cccc(Cl)c4)nnc3s2)cc1` were 24.6%, -1.56% and above 20.6 µM.
`CC1(c2ccco2)NC(=O)NC1=O` (stereo not drawn): the activity change, negative = inhibition in test [1] is 5.26%; in test [2], 1.83%. For the same compound, in test [3], the Potency is above 20.6 µM.
`CCc1ccc(NC(=O)CSC2=C(C#N)C(c3ccc4c(c3)OCO4)CC(=O)N2)cc1` (stereo not drawn): the figures for the activity change, negative = inhibition in test [1] and in test [2] were -19.8% and -5.09%, respectively. In test [3], the Potency was above 20.6 µM.
For `c1ccc(-c2nnc(OCCN3CCOCC3)c3ccccc23)cc1` the same measures were -8.82%, 5.5% and above 20.6 µM.
For `O=C(/C=C/c1ccccc1)c1ccccc1` the same measures were 19.8%, -14.4% and above 20.6 µM.
For `CCCCOC(=O)CSc1nc(N)c(C#N)c(-c2ccc(OC)cc2)c1C#N` the same measures were -13.6%, -0.768% and above 20.6 µM.
As for `Cn1c(=O)cc(NCc2ccccc2)[nH]c1=O`, the activity change, negative = inhibition is 15% in test [1] and -6.77% in test [2]. The Potency in test [3] was above 20.6 µM.
For `COc1ccc(OC)c(C2=Nn3c(nnc3-c3ccco3)SC2)c1` the same measures were -13.7%, 24.6% and above 20.6 µM.
Taken in the same sequence, the figures for `Cc1c(Cl)c(C(F)(F)F)nn1CC(=O)N1CCSCC1` were 9.46%, 0.195% and above 20.6 µM.
For `CC1(C(=O)CSc2ncn[nH]2)CCC(=O)O1` (stereo not drawn) the same measures were -3.81%, 2.7% and above 20.6 µM.
In the case of `CCOc1nc(Oc2cccc(C(=O)O)c2)nc(Oc2cccc(C(=O)O)c2)n1`, the activity change, negative = inhibition in test [1] is 29.4%; in test [2] it was 0.693%. The Potency in test [3] was above 20.6 µM.
For `CCOC(=O)c1[nH]c2cc3c(cc2c1NC(=O)CN1CCc2ccccc2C1)OCO3` the same measures were -23.5%, -10.9% and above 20.6 µM.
Take `CC1(C)Cc2c(c(N3CCOCC3)nc3sc4c(=O)[nH]cnc4c23)CS1`: the activity change, negative = inhibition is 4.29% in test [1] and 5.56% in test [2]. For the same compound, the Potency in test [3] is above 20.6 µM.
Taken in the same sequence, the figures for `ClC(Br)=C(n1cnc2ccccc21)n1cnc2ccccc21` were -25.5%, -11.4% and above 20.6 µM.
For `O=C(CC(c1ccccc1)c1ccco1)N1CCOCC1` (stereo not drawn) the same measures were -9.46%, 1% and above 20.6 µM.
For `COC(=O)C1C(=O)CC(C)(O)C(C(=O)OC)C1c1ccccc1F` (stereo not drawn) the same measures were 0.159%, -0.943% and above 20.6 µM.
In the case of `CCOC(=O)CCc1c(C)c(C#N)c2[nH]c3ccccc3n2c1=O`, the activity change, negative = inhibition was -16.5% in test [1] and -0.365% in test [2]. Moreover, the Potency in test [3] was above 20.6 µM.
For `C[n+]1cccc(CNC(=O)/C=N/O)c1` the same measures were -0.78%, 2.4% and above 20.6 µM.
For `O=C(NC1(C(F)(F)F)C(=O)Nc2c1c(=O)[nH]c(=O)n2-c1ccccc1)c1cccnc1` (stereo not drawn) the same measures were -3.2%, 8.45% and above 20.6 µM.
For `CC(=O)Oc1oc(-c2ccccc2)nc1/C=N/c1ccccn1` the same measures were -71.1%, -130% (active) and above 20.6 µM.
With `COc1ccccc1C(=O)N1CCN(Cc2ccc3c(c2)OCO3)CC1`, the activity change, negative = inhibition is -11.7% in test [1] and -10.5% in test [2]. For the same compound, in test [3], the Potency was above 20.6 µM.
As for `COn1c(=S)[nH]c2ccccc2c1=O`, the activity change, negative = inhibition was 20.1% in test [1] and 11.2% in test [2]. In addition, the Potency in test [3] is above 20.6 µM.
For the compound `CC(C)CC(NC(=O)OC(C)(C)C)C(=O)NCc1ccccc1` (stereo not drawn), the activity change, negative = inhibition in test [1] was -7.56%; in test [2] it was -25.8%. Further, the Potency in test [3] is above 20.6 µM.
